We go through 14 molecules from PubChem BioAssay.

The nature of assay [1]: inhibitors of TNFa-induced NFkB p65 translocation, primary screen, imaging, HUVEC, MLSMR starter and 10KST1 sets (AID 438;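 active means inhibition above 20% together with a positive visual image hit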;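 further: compound added about 3h40 before a 20 min TNFalpha stimulation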;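 on inhibition: signal is the nuclear over cytoplasmic p65 intensity ratio per well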). The note with it: HUVEC TNFa-induced p65 nuclear translocation; cell count: measured here: nuclei count (cytotoxicity indicator), at 2.08 µM unless noted; inhibition: at 2 µM, stronger effect = higher value unless noted.
Assay [2] in a line: reduction of polyQ htt aggregates in cells – imaging, exon1htt(103Q)mCFP cells, high-content imaging, primary screen (AID 483;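 active means visual image review flags a hit and inhibition of aggregation exceeds 20%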;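 further: compound exposure lasted 3 days before fixation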;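 on nuclei count: percent of the per-plate median nuclei count of sample wells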). To be noted: exon1htt(103Q)mCFP cell line, aggregate imaging, at 2 µM; inhibition of aggregation: stronger effect = higher value; nuclei count: measured here: cell count, toxicity.
Assay [3] is described as follows: endothelial E-selectin expression blockers – imaging, HUVEC, immunofluorescence, MLSMR starter and 10KST1 sets, primary screen (AID 487;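 active means visually confirmed hit in the image check and inhibition above 20%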;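 on inhibition: signal is fraction of cell area covered by stained E-selectin grains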;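 on nuclei count: 100% = median nuclei count of all wells on the same plate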). The note with it: HUVEC TNFalpha-induced E-selectin immunofluorescence imaging, at 2 µM; inhibition: stronger effect = higher value; nuclei count: measured here: cell number, toxicity.
Assay [4] deals with Voltage-gated potassium channel subunit beta-2 (Rattus norvegicus) (UniProt P62483). In words: inhibitors of rat Kvbeta2 reductase activity – biochemical, NADPH fluorescence, primary screen (AID 622;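 active means fluorescence slope higher than the sample average by over 3 SD, cut at about -0.22 in these data, passing the limit was not always enough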;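 further: slope of raw intensity against log time taken from 70 to 1610 s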). The note with it: recombinant KvBeta, 4-cyanobenzaldehyde reduction, at 10 µM, stronger effect = higher value.
Sequence of Voltage-gated potassium channel subunit beta-2 (Rattus norvegicus) (P62483 whole entry, looked up): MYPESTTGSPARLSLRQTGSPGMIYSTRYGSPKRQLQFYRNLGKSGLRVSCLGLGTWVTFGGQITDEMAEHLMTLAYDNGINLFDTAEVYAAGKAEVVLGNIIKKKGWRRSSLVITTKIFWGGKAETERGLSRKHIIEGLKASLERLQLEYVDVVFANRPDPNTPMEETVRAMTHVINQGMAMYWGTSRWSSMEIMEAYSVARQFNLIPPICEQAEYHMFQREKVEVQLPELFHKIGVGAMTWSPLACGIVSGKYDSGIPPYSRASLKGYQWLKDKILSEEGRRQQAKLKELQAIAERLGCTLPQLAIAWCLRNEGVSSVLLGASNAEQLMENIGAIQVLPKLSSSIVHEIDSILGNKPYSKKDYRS
For assay [5] the target is unchanged. In words: enhancers of rat Kvbeta2 NADPH turnover – biochemical, NADPH fluorescence, primary screen (AID 623;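 active means NADPH fluorescence slope more negative than the mean of all samples by about 3 SD, 99.7% confidence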;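 further: fluorescence intensity change per second fitted from 20 to 320 s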). The note with it: Recombinant KvBeta, NADPH fluorescence decrease slope, 10 min; at 10 µM; stronger effect = lower value.
Assay [6] concerns the target Alpha-2C adrenergic receptor (Homo sapiens) (UniProt P18825). The assay is described as follows: compounds altering alpha2C-coupled GIRK flux – cell-based, HEK293 alpha2C/GIRK1/2, thallium flux, primary screen (AID 624).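 Further: slope of fluorescence ratio to pre-addition baseline per second over 15 to 24 s.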 To be noted: thallium flux BTC fluorescence, at 10 µM, actives lie on both sides.
Assay [7] can be described thus: blockers of RIG-like receptor reporter activation – cell-based, Sendai virus stimulus, luciferase, 10K MLSCN set, TLR/RLR signaling modifier project, primary screen (AID 602276;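 active means inhibition at or above 50% at 10 µM; inactive means inhibition below 50%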;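 further: firefly luciferase from ISG56 promoter only with Renilla not read in this screen; 0% = Sendai virus plus DMSO and 100% = medium plus DMSO without virus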). To be noted: HEK293 RL24 IRF3 luciferase reporter, at 10 µM, stronger effect = higher value.
Assay [8] can be described thus: TLR3 IRF3 reporter activation blockers – cell-based, poly I:C stimulus, luciferase, 10K MLSCN set, primary screen (AID 602277;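 active means inhibition of the reporter signal at or above 50%; inactive means inhibition below 50%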). The note with it: HEK293-TLR3 RL24 IRF3 luciferase reporter, at 10 µM, stronger effect = higher value. (In a reporter assay the amount or activity of a reporter protein is the signal.)

Each structure is given as a SMILES string. Calls of active or inactive are those of the source.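 How the source made its calls, unless noted: active means fluorescence slope after compound addition differing from the mean of all screened samples at 99.7% confidence, in either direction; inactive means the rest.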

Sequence of Alpha-2C adrenergic receptor (Homo sapiens) (P18825 whole entry, looked up): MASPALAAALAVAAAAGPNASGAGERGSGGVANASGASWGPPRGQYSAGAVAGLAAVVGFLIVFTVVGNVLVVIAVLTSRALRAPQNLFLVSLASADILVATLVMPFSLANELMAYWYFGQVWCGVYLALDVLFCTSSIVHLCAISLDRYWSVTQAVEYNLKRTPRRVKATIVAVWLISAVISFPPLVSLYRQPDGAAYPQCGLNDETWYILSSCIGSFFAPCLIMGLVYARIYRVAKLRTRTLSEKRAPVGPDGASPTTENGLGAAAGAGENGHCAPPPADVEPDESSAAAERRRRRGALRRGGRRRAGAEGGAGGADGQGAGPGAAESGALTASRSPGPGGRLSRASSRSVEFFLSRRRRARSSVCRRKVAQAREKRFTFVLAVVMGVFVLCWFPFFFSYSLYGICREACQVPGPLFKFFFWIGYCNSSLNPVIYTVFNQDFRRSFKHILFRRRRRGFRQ

In general, inhibition refers to the drop in the measured response relative to a control, in per cent. As for `CCOC(=O)C1SC2(C(F)F)CC1(O)c1c(c(OC)c3occc3c1OC)O2` (centres undefined), the cell count in assay [1] is 665. Further, the inhibition in assay [1] is -5.1% (inactive); in assay [3], 52.9% (inactive); in assay [7], 4.1% (inactive); in assay [8] it was 14.4% (inactive). Besides, the inhibition of aggregation in assay [2] was 13% (inactive). Also, the nuclei count came to 98.5% in assay [2] and 105% in assay [3]. In addition, the fluorescence slope in assay [4] is -0.326 (inactive). For the same molecule, the NADPH fluorescence slope in assay [5] was -5.6e-05 (inactive). Also, the slope in assay [6] is 0.00497 (inactive).
With `C[C@H]1CCCC(=O)CCC/C=C/c2cc(O)cc(O)c2C(=O)O1`, the cell count in assay [1] turned out to be 420. The inhibition in assay [1] is 6.1% (inactive); in assay [3] it was -42% (inactive); in assay [7] it was 13.5% (inactive); in assay [8], 8.12% (inactive). The inhibition of aggregation in assay [2] is 4.4% (inactive). Moreover, the nuclei count in assay [2] stood at 93.9%; in assay [3], 108%. Further, the fluorescence slope in assay [4] is -0.55 (inactive). For the same molecule, in assay [5], the NADPH fluorescence slope was -7.2e-05 (inactive). In addition, the slope in assay [6] was 0.00303 (inactive).
For `O=c1c2ccccc2nc(CSc2ncnc3nc[nH]c23)n1-c1ccccc1`, in assay [1], the cell count turned out to be 546. For the same molecule, the inhibition in assay [1] was 2.3% (inactive); in assay [3], -123% (inactive); in assay [7] it was -0.567% (inactive); in assay [8], 13.7% (inactive). In assay [2], the inhibition of aggregation was 2.9% (inactive). The results for the nuclei count in assay [2] and in assay [3] were 106% and 103%, respectively. In addition, the fluorescence slope in assay [4] was -0.492 (inactive). For the same molecule, in assay [5], the NADPH fluorescence slope was -9.1e-05 (inactive). The slope in assay [6] was 0.00489 (inactive).
For `CCN1CCN(C(=O)COc2cc(=O)n(CC)c3ccccc23)CC1`, in assay [1], the cell count was 357. In addition, the inhibition was 0% (inactive) in assay [1], -7.3% (inactive) in assay [3], 3.27% (inactive) in assay [7] and 36.3% (inactive) in assay [8]. In assay [2], the inhibition of aggregation is -14.7% (inactive). Moreover, the nuclei count in assay [2] is 99.2%; in assay [3] it was 115%. Moreover, in assay [4], the fluorescence slope was -0.386 (inactive). For the same molecule, in assay [5], the NADPH fluorescence slope is -4.3e-05 (inactive). Also, the slope in assay [6] is 0.00614 (inactive).
On to `COc1ccc(C(=O)C(C)(C)NO)cc1`, for which, in assay [1], the cell count is 653. Besides, the inhibition in assay [1] was -4.6% (inactive); in assay [3], -81.1% (inactive); in assay [7] it was 12.6% (inactive); in assay [8] it was 26.7% (inactive). The inhibition of aggregation in assay [2] was 12.4% (inactive). Besides, the nuclei count turned out to be 94.3% in assay [2] and 119% in assay [3]. Further, in assay [4], the fluorescence slope is -0.62 (inactive). The NADPH fluorescence slope in assay [5] was 1.3e-05 (inactive). The slope in assay [6] was 0.00701 (inactive).
The molecule `CN(C)CCN=Cc1c(O)n(-c2cccc3ccccc23)c(=O)[nH]c1=O` registered a cell count in assay [1] of 569. Further, the inhibition was 0% (inactive) in assay [1], 25.9% (inactive) in assay [3], 14% (inactive) in assay [7] and 11.3% (inactive) in assay [8]. For the same molecule, the inhibition of aggregation in assay [2] was -6.8% (inactive). For the same molecule, the values for the nuclei count in assay [2] and in assay [3] were 107% and 110%, respectively. For the same molecule, in assay [4], the fluorescence slope was -0.419 (inactive). Besides, the NADPH fluorescence slope in assay [5] is -4.5e-05 (inactive). The slope in assay [6] was 0.00451 (inactive).
`O=C(O)C1(c2ccc(Cl)cc2)CCC1` came in with a cell count in assay [1] of 433. The inhibition in assay [1] is 7.5% (inactive); in assay [3] it was -422% (inactive); in assay [7], 12.9% (inactive); in assay [8] it was 21.3% (inactive). The inhibition of aggregation in assay [2] is 1.5% (inactive). Further, the nuclei count in assay [2] worked out at 104%; in assay [3], 158%. Also, in assay [4], the fluorescence slope was -0.461 (inactive). Besides, in assay [5], the NADPH fluorescence slope was 2.3e-05 (inactive). Moreover, the slope in assay [6] was 0.00643 (inactive).
In the case of `CCOc1ccc(-n2c(O)c(C=NCCN(CC)CC)c(=O)[nH]c2=O)cc1`, the cell count in assay [1] is 411. Also, the inhibition in assay [1] was -1.5% (inactive); in assay [3], -87.3% (inactive); in assay [7], 0.257% (inactive); in assay [8] it was 1.28% (inactive). Moreover, the inhibition of aggregation in assay [2] was -1.7% (inactive). In addition, the nuclei count is 89.3% in assay [2] and 125% in assay [3]. In assay [4], the fluorescence slope is -0.553 (inactive). Further, the NADPH fluorescence slope in assay [5] was 1.2e-05 (inactive). The slope in assay [6] is 0.00486 (inactive).
In turn, `CCN1c2nc3ccccn3c(=O)c2CC2(C(=O)N(C)C(=O)N(C)C2=O)C1C` (centres undefined) yielded a cell count in assay [1] of 359. Further, the inhibition in assay [1] is 4.3% (inactive); in assay [3] it was -34% (inactive); in assay [7] it was 19% (inactive); in assay [8], 19.6% (inactive). Further, the inhibition of aggregation in assay [2] was -17.6% (inactive). Further, the nuclei count in assay [2] was 104%; in assay [3], 114%. For the same molecule, in assay [4], the fluorescence slope is -0.482 (inactive). Moreover, the NADPH fluorescence slope in assay [5] is 1.6e-06 (inactive). Further, in assay [6], the slope is 0.00491 (inactive).
`Cc1ccc2nc(N3CCN(C)CC3)[nH]c2c1` gave a cell count in assay [1] of 369. Also, the inhibition in assay [1] was -15.9% (inactive); in assay [3], 5.8% (inactive); in assay [7], -66.5% (inactive); in assay [8], -98.1% (inactive). The inhibition of aggregation in assay [2] was 5.5% (inactive). Besides, the nuclei count in assay [2] is 87.6%; in assay [3], 97.7%. For the same molecule, the fluorescence slope in assay [4] is -0.506 (inactive). Also, the NADPH fluorescence slope in assay [5] was 4.2e-05 (inactive). Besides, the slope in assay [6] is 0.00535 (inactive).
As for `c1ccc(C2CC3CC(c4ccco4)N2O3)cc1` (centres undefined), in assay [1], the cell count stood at 301. Also, the inhibition in assay [1] was -1.4% (inactive); in assay [3] it was -68.5% (inactive); in assay [7], 9.13% (inactive); in assay [8], 16.9% (inactive). In addition, the inhibition of aggregation in assay [2] is 0% (inactive). The nuclei count was 108% in assay [2] and 118% in assay [3]. Further, in assay [4], the fluorescence slope is -0.514 (inactive). Besides, in assay [5], the NADPH fluorescence slope is -2.8e-05 (inactive). Further, the slope in assay [6] was 0.00573 (inactive).
Turning to `c1ccc(C2NCc3ccccc3-n3cccc32)cc1` (centres undefined), the cell count in assay [1] came to 704. Also, the inhibition in assay [1] was -11% (inactive); in assay [3], -10.1% (inactive); in assay [7] it was 6.74% (inactive); in assay [8] it was 15.8% (inactive). The inhibition of aggregation in assay [2] is 22.5% (inactive). For the same molecule, the nuclei count in assay [2] amounted to 66.6%; in assay [3], 93.5%. The fluorescence slope in assay [4] is -0.554 (inactive). In addition, the NADPH fluorescence slope in assay [5] is -4e-05 (inactive). The slope in assay [6] was 0.00504 (inactive).
For `C=CCn1c(O)c(C(C)=NCc2cccnc2)c(=O)[nH]c1=O`, in assay [1], the cell count worked out at 364. Further, the inhibition in assay [1] was -1% (inactive); in assay [3] it was -99.8% (inactive); in assay [7], 9.61% (inactive); in assay [8], 32.6% (inactive). In addition, the inhibition of aggregation in assay [2] was 15.3% (inactive). Also, the nuclei count in assay [2] turned out to be 96%; in assay [3], 162%. Also, the fluorescence slope in assay [4] was -0.429 (inactive). Moreover, in assay [5], the NADPH fluorescence slope is -4.2e-05 (inactive). Besides, the slope in assay [6] was 0.00457 (inactive).
In turn, `CCCNC(=O)c1c(N)n(Cc2ccc3c(c2)OCO3)c2nc3ccccc3nc12` returned a cell count in assay [1] of 699. Moreover, the inhibition is -14.7% (inactive) in assay [1], -9.2% (inactive) in assay [3], 19.3% (inactive) in assay [7] and 24.3% (inactive) in assay [8]. The inhibition of aggregation in assay [2] is -5.3% (inactive). Besides, the figures for the nuclei count in assay [2] and in assay [3] were 104% and 107%, respectively. Also, the fluorescence slope in assay [4] was -0.559 (inactive). The NADPH fluorescence slope in assay [5] is -2.1e-05 (inactive). Also, the slope in assay [6] was 0.00324 (inactive).
